Data from the supplement of paper PMC3334620.
In all, about 33,000 sequences were measured (“E-score (-0.5 to 0.5)”: median about -0.036, highest 2% from about 0.37 on). What follows is part of a selection rich in the highest values, with near analogues and random picks from the rest.

target: T1, Yer064c (UniProt P40041); test: PBM E-score (8-mer binding enrichment) (E-score (-0.5 to 0.5)); higher = stronger / more preferred TF binding; settings: protein concentration: 200 nM; construct: GST-full length
T1 sequence: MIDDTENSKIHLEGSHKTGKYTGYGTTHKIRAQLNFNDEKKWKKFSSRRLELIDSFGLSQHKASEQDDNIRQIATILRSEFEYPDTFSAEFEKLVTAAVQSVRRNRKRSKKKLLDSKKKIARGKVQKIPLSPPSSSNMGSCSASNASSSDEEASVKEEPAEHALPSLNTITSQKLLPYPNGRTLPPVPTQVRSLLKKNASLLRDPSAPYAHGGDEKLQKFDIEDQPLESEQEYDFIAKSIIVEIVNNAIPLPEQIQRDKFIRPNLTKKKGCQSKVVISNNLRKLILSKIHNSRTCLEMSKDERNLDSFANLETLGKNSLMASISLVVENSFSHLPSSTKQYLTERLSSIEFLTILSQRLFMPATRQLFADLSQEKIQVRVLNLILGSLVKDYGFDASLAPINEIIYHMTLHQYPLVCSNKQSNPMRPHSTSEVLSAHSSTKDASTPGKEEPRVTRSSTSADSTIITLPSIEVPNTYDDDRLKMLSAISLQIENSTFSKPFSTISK
In short: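 PURExpress in vitro transcription/translation supplied GST-tagged yeast transcription factors, either full-length or DNA-binding domain. Applied at about 100-200 nM to universal all-10-mer Agilent arrays double-stranded by primer extension, the bound protein was detected with fluorescent anti-GST. E-scores, modified Wilcoxon-Mann-Whitney statistics, were given by the Universal PBM Analysis Suite to ungapped eight-base words pooled with their reverse complements after masliner normalisation.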

| Sequence | PBM E-score |
| --- | --- |
| CAACGTAC | -0.0947 |
| GAATGAGA | 0.0143 |
| GAATCTCA | 0.101 |
| CGATTTAA | 0.188 |
| GACTGGGC | 0.0848 |
| ACAGTCAT | 0.453 |
| ATGATTAC | 0.472 |
| CACGACTC | 0.437 |
| CCGTCGCG | -0.0591 |
| GTCACAGA | 0.237 |
| AACCGTGT | 0.0249 |
| CTGAATCA | 0.455 |
| GGGCGGCA | -0.406 |
| GGTCACCA | 0.036 |
| CCGACTCG | 0.296 |
| ACCGCCCA | -0.117 |
| ATACTCAC | 0.312 |
| ATTACTCG | 0.202 |
| CACCCATC | 0.102 |
| AATGAATT | 0.0966 |
| GTCTGTCA | -0.107 |
| CAAACGCA | -0.0486 |
| ACGAGTCT | 0.312 |
| ACGGGCTA | -0.288 |

| Sequence | PBM E-score |
| --- | --- |
| GGACTGAA | 0.109 |
| CGAGTCTA | 0.132 |
| ATGTAACG | -0.038 |
| AAATTTCC | -0.0423 |
| CGACTAAG | 0.399 |
| TCGAGCCA | -0.00283 |
| AGTCAGCA | 0.455 |
| TAGACTGA | 0.122 |
| AGACTATA | 0.35 |
| CGTCAGCC | -0.135 |
| AGTCAATA | 0.383 |
| AAAGTGAC | 0.305 |
| GGGAGTAA | 0.00383 |
| AACTCTCC | -0.159 |
| CTCATGAA | 0.202 |
| AAACACCT | 0.129 |
| AGTTAGTG | 0.0232 |
| GATGAATC | 0.387 |
| CACTTCAA | -0.0203 |
| ATTGGGTA | -0.138 |
| AGATGACT | 0.487 |
| CGCGACCC | -0.0841 |
| AATCACTA | 0.373 |
| CATCAGTC | 0.321 |

| Sequence | PBM E-score |
| --- | --- |
| AAAAACCT | 0.111 |
| CGTCAGTC | 0.291 |
| AATCAGAT | 0.329 |
| CAGACTAA | 0.317 |
| GTAGAGCA | -0.0431 |
| AACTCCAT | 0.0309 |
| AGCAAATA | -0.157 |
| CCAGGATC | -0.0208 |
| AGCGGCGA | -0.0237 |
| TGGACTAA | 0.348 |
| AACTGGTA | -0.259 |
| GGCAGTCA | 0.445 |
| ACTATGAC | 0.372 |
| AATAGTCC | 0.241 |
| AGTCGTCA | 0.389 |
| GTAGAAAC | -0.119 |
| CAGAAGTC | 0.293 |
| AATTACCT | 0.0151 |
| CTCCCGAG | 0.0821 |
| ACTCAGGG | 0.311 |
| ACAACTGC | -0.0478 |
| CAATCGAC | 0.0905 |
| ACTCACCC | 0.401 |
| CGTCAGAG | -0.136 |

| Sequence | PBM E-score |
| --- | --- |
| ACGGGCCT | -0.363 |
| AAACGATG | -0.0198 |
| CCGTATGC | -0.167 |
| ATTGATTA | 0.286 |
| AGTCAAAA | 0.408 |
| ATCAATCC | -0.0246 |
| CTAGTAAG | 0.0365 |
| GCGGACCA | -0.0691 |
| ATTAGTCC | 0.373 |
| CACTCTGC | -0.0532 |
| CCGGGTGA | 0.176 |
| CCTCATGC | -0.144 |
| CGATGTGA | 0.103 |
| CACTACAA | 0.0688 |
| AGTTAGCC | 0.127 |
| ACGAGCGA | -0.0924 |
| AGGACTAC | 0.341 |
| AGTGACTA | 0.469 |
| CGAATCAC | 0.4 |
| TTAGTCAA | 0.464 |
| CAAAACTC | -0.0536 |
| AAGTAGTG | -0.157 |
